# C diff growth: C. difficile growth inhibitors, primary screen, HTS; Clostridium difficile clinical isolate growth, OD600, 24 h; hits give low values; growth activity, negative = inhibition, % at 16 µg/mL (by protocol); hit rate 0.25% among 86,000;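 active means mean growth activity at or below -80% and every replicate also at or below -80%; inconclusive means mean at or below -80% but some replicate above -80%; inactive means mean growth activity above -80%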;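 further: 0% = DMSO wells and -100% = levofloxacin 16 µg/mL wells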
# T cruzi growth-1: T. cruzi intracellular proliferation inhibitors, primary screen, cell-based, beta-gal Tulahuen parasites, NIH3T3 host, luminescence; T. cruzi beta-gal in NIH3T3, GalScreen luminescence, 90 h; inhibition, % at 8.34 µM; hit rate 5.9% among 77,000;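 active means mean inhibition above about 93%, with at least 55% of replicates each passing it, limit read from the data, passing the limit was not always enough; inconclusive means only one of those two conditions holds; inactive means neither condition holds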
# Pf Dd2 growth: P. falciparum Dd2 growth inhibitors, primary screen, SYBR Green fluorescence, single dose replicates | 72 h; hits give low values | AID 1159554, 2015 | activity change, % at 10 µM | hit rate 2.3% among 94,000; in the data active means activity change below about -80%; inconclusive means no clear call, values can overlap the other calls
# T cruzi growth-2: T. cruzi intracellular proliferation inhibitors, confirmation, cell-based, NIH3T3 host, beta-gal parasite, luminescence, cherry-pick; AID 651739, 2012; shares compounds with T cruzi growth-1; hit rate 72% among 5,600; inhibition, % at 8.35 µM; T. cruzi beta-gal in NIH3T3, GalScreen luminescence, 90 h;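 active means mean replicate inhibition above about 95% and at least 55% of replicates individually reaching it, limit read from the data; inconclusive means only one of the two criteria is met; inactive means neither criterion is met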
# T cruzi growth-3: inhibitors of intracellular T. cruzi replication, confirmation, NIH3T3 host cells, beta-gal parasites, cherry-pick, set 2; shares compounds with T cruzi growth-1; inhibition, % at 2.09 µM; hit rate 21% among 5,600; T. cruzi beta-gal in NIH3T3, GalScreen luminescence, 90 h;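 active means mean inhibition above about 95%, with at least 55% of replicates also reaching it, limit read from the data; inconclusive means meets just one of the two conditions; inactive means meets neither condition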;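 further: plate controls were neutral control median for no effect and positive control median for full effect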
# 3T3 cytotox: cytotoxicity in mouse NIH/3T3 fibroblasts, confirmation, cytotoxicity control for T. cruzi proliferation inhibitor project, cell-based, cherry-pick, single point. shares compounds with T cruzi growth-1. NIH/3T3 viability, CellTiter-Glo ATP luminescence, 90 h. cytotoxicity (signal decrease), % at 8.35 µM. hit rate 14% among 5,600. AID 651742, 2012;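 active means mean signal decrease across replicates above about 35% based on untreated-well scatter, with enough replicates individually passing, limit read from the data; inconclusive means no rule stated though some were filed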;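 further: 0% = median of neutral control wells and 100% = median of positive control wells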
# NIH3T3 tox 2: NIH/3T3 fibroblast cytotoxicity, confirmation, cytotoxicity control, cell-based, cherry-pick, single point, set 2; NIH/3T3 viability, CellTiter-Glo ATP luminescence, 90 h; shares compounds with T cruzi growth-1; inhibition, % at 24.9 µM; AID 651744, 2012; hit rate 56% among 5,600;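 active means mean loss of cell viability signal at or above a set limit, and enough replicates individually reaching it; inconclusive means meets only the mean limit or only the replicate share; inactive means meets neither condition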;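 further: 0% = median of neutral control wells and 100% = median of positive control wells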
# * marks the source's active call; other numbers are inactive results; u = inconclusive; x = not tested or not shown; ! = a repeat was not active. A selection: hits, their analogues and other compounds. The true share with any hit is near 6.7%.
SMILES,C diff growth,T cruzi growth-1,Pf Dd2 growth,others
CCc1csc(N2[C@H](C#N)[C@@H](c3ccc(-c4cccc(F)c4)cc3)[C@@H]2CO)n1,5.3,98.3*,-15.9,T cruzi growth-2=111.1*;T cruzi growth-3=80.6;3T3 cytotox=21.1;NIH3T3 tox 2=96.0*
O=C(N[C@H]1CC[C@H](CCNC(=O)C2CCCCC2)O[C@H]1CO)c1ccccn1,x,-47.4,-5.0,
COc1ccc(CN(C)C[C@@H]2Oc3ccc(NC(=O)C4CCCCC4)cc3C(=O)N([C@@H](C)CO)C[C@@H]2C)cc1,-1.6,3.0,-24.3,
CC(C)C#Cc1ccc2c(c1)O[C@@H](CN(C)Cc1cccnc1)[C@@H](C)CN([C@@H](C)CO)S2(=O)=O,6.9,97.2,-48.5,
C[C@@H]1CN([C@H](C)CO)C(=O)c2cc(NC(=O)c3ccncc3)ccc2O[C@@H]1CN(C)S(=O)(=O)c1cccs1,x,0.6,-42.3,
C[C@H](CO)N1C[C@H](C)[C@@H](CN(C)Cc2ccccc2)Oc2c(NC(=O)c3ccc(-c4nccs4)cc3)cccc2C1=O,9.8,69.4,-6.4,
C[C@@H]1CCCCO[C@@H](CN(C)C(=O)Nc2ccccc2)[C@H](C)CN([C@H](C)CO)C(=O)c2cc(NS(=O)(=O)c3ccccc3)ccc2O1,x,x,-56.7,
Cc1ccc(S(=O)(=O)Nc2ccc3c(c2)C(=O)N([C@@H](C)CO)C[C@H](C)[C@H](CN(C)S(=O)(=O)c2ccccc2)OCCCC[C@@H](C)O3)cc1,-3.5,105.0*,-52.1,T cruzi growth-2=106.2*;T cruzi growth-3=93.7;3T3 cytotox=10.6;NIH3T3 tox 2=52.6*
CCS(=O)(=O)NCC[C@H]1CC[C@H](NS(=O)(=O)c2cccc(F)c2)[C@H](CO)O1,4.0,-68.7,-5.9,
CO[C@H]1CN(C)C(=O)c2ccc(NC(=O)NC(C)C)cc2OC[C@@H](C)N(C(=O)CC2CC2)C[C@@H]1C,-0.7,25.1,4.4,
C[C@@H]1CCCCO[C@@H](CN(C)C(=O)C2CCCCC2)[C@@H](C)CN([C@H](C)CO)C(=O)c2cc(NC(=O)Nc3ccccc3)ccc2O1,6.9,67.2,-54.5,
CC(C)C#Cc1cnc2c(c1)C(=O)N([C@@H](C)CO)C[C@H](C)[C@H](CN(C)C(=O)Cc1ccccn1)O2,2.2,-46.4,-33.6,
C[C@H]1CN([C@@H](C)CO)S(=O)(=O)c2ccc(Br)cc2O[C@@H]1CN(C)Cc1ccccc1,4.0,96.6*!,4.2,T cruzi growth-2=100.2*;T cruzi growth-3=91.8;3T3 cytotox=u;NIH3T3 tox 2=106.9*
Cn1cnc(S(=O)(=O)N2CCCCN3[C@H](CO)[C@H](c4ccc(C#CC5CCCC5)cc4)[C@@H]3C2)c1,-17.1,106.6*,-20.0,T cruzi growth-2=u;T cruzi growth-3=28.9;3T3 cytotox=29.0;NIH3T3 tox 2=33.4*
C[C@H]1CN([C@@H](C)CO)C(=O)c2c(c3ccccc3n2C)-c2ccccc2CO[C@H]1CN(C)Cc1ccc(F)cc1,30.2,x,-48.7,
C[C@H]1CCCCO[C@@H](CN(C)C(=O)Nc2ccc(C(F)(F)F)cc2)[C@@H](C)CN([C@@H](C)CO)C(=O)c2cc(NC(=O)c3ccncc3)ccc2O1,8.6,108.5*,-82.7*,T cruzi growth-2=108.8*;T cruzi growth-3=67.3;3T3 cytotox=18.4;NIH3T3 tox 2=u
O=C(C1CCCC1)N1C[C@@H]2N[C@H](C1)C2c1ccc(-c2cncnc2)cc1 (some centres undefined),3.4,x,-9.4,
C[C@@H]1CCCCO[C@@H](CN(C)C(=O)C2CCCCC2)[C@H](C)CN([C@H](C)CO)C(=O)c2cc(NC(=O)Nc3ccc(C(F)(F)F)cc3)ccc2O1,12.5,100.0,-50.2,
C[C@@H]1CN([C@H](C)CO)C(=O)c2cc(NC(=O)Nc3cccc4ccccc34)ccc2O[C@H]1CN(C)Cc1ccc(Oc2ccccc2)cc1,6.8,112.5*,-52.7,T cruzi growth-2=107.3*;T cruzi growth-3=93.7;3T3 cytotox=27.3;NIH3T3 tox 2=16.1
COc1ccccc1-c1cnc2c(c1)C(=O)N([C@H](C)CO)C[C@@H](C)[C@H](CN(C)C(C)=O)O2,-3.2,8.6,35.3,
O=C(C[C@H]1CC[C@@H](NC(=O)CC2CC2)[C@H](CO)O1)NCc1ccc(Cl)cc1,x,-30.0,-10.2,
O=C(c1ccc(F)cc1)N1CCCCN2[C@@H](CO)[C@H](c3ccc(/C=C/c4ccccc4)cc3)[C@@H]2C1,11.6,111.7*,-15.7,T cruzi growth-2=95.1*;T cruzi growth-3=76.1;3T3 cytotox=59.7*;NIH3T3 tox 2=103.3*
COc1ccc(NC(=O)N(C)C[C@H]2Oc3c(NC(=O)CCCCCC(=O)Nc4ccccc4N)cccc3C(=O)N([C@H](C)CO)C[C@@H]2C)cc1,2.0,x,-27.8,
O=C(C[C@@H]1C[C@H]2c3cc(NC(=O)CC4CC4)ccc3O[C@H]2[C@H](CO)O1)NCC(F)(F)F,0.7,21.7,5.5,
O=C(CN1CCOCC1)N1CCCCN2[C@@H](CO)[C@H](c3ccc(-c4ccccc4F)cc3)[C@@H]2C1,-12.1,u,43.3,T cruzi growth-2=79.3;T cruzi growth-3=73.0;3T3 cytotox=-9.0;NIH3T3 tox 2=-27.4
SMILES,C diff growth,T cruzi growth-1,Pf Dd2 growth,others
CCCN(C)C[C@H]1Oc2cc(C#Cc3cccc(OC)c3)ccc2S(=O)(=O)N([C@H](C)CO)C[C@H]1C,32.8,x,-36.5,
CCC(=O)NC[C@@H]1[C@@H](c2ccc(C3=CCCCC3)cc2)[C@@H](CO)N1CC1CC1,12.2,x,-65.1,
COc1ccccc1C#Cc1ccc([C@@H]2[C@H]3CN(C(=O)C4CCCC4)CCCCN3[C@H]2CO)cc1,-0.9,95.5*,-0.7,T cruzi growth-2=87.5;T cruzi growth-3=96.9*;3T3 cytotox=85.9*;NIH3T3 tox 2=103.7*
NCC[C@@H]1CC[C@@H](NC(=O)c2ccccc2F)[C@H](CO)O1,1.4,-11.1,-4.4,
C[C@@H]1CCCCO[C@@H](CN(C)CC2CCCCC2)[C@H](C)CN([C@@H](C)CO)C(=O)c2cc(NC(=O)Nc3ccc(C(F)(F)F)cc3)ccc2O1,-61.5,u,-64.1,T cruzi growth-2=85.0;T cruzi growth-3=108.4*;3T3 cytotox=116.6*;NIH3T3 tox 2=104.0*
C[C@@H]1CN([C@H](C)CO)C(=O)CCCn2nncc2CO[C@@H]1CN(C)C(=O)Nc1ccc(F)cc1,x,37.0,-13.2,
Cc1cccc(S(=O)(=O)N2C[C@@H]3[C@H](c4ccccc42)[C@H](CO)N3Cc2ccc3c(c2)OCO3)c1,2.9,108.5*,-46.0,T cruzi growth-2=100.8*;T cruzi growth-3=108.4*;3T3 cytotox=24.1;NIH3T3 tox 2=-30.9
